Screening data from PubChem BioAssay.
MARV entry inh: qHTS for inhibitors of binding or entry into cells for Marburg Virus; AID 540276, 2011; Potency, µM (titrated, usually from 37.8 µM), for the others: at the top dose activity change, negative = inhibition, hits mostly inhibitors; Marburg virus pseudotyped entry inhibition, cell reporter; 300,000 compounds, 1.8% hits; calls by dose curve; tested in HEK293 cells; further: potency means the concentration at half of the fitted maximal effect; on the % scale 0 is the no-effect control and ±100 the full control effect
VACV mCherry inh: qHTS for Stage-Specific Inhibitors of Vaccinia Orthopoxvirus: mCherry Reporter Primary qHTS; Vaccinia virus mCherry reporter infection, fluorescence; Potency, µM (series often up to 36.5 µM), without a hit: at the top dose activity change, negative = inhibition, usual class: inhibitors; 310,000 compounds, 0.63% hits; calls by dose curve; tested in A549 cells; further: potency means the concentration at half of the fitted maximal effect; on the % scale 0 is the no-effect control and ±100 the full control effect; nearly all actives have a fitted effect of over 35% in size
Vaccinia Venus: qHTS for Stage-Specific Inhibitors of Vaccinia Orthopoxvirus: Venus Reporter Primary qHTS. AID 720580, 2013. Potency, µM (titrated, usually from 36.5 µM), for inactives: at the top dose activity change, negative = inhibition, usual class: inhibitors. 330,000 compounds, 0.46% hits. Vaccinia virus Venus reporter expression, fluorescence; calls by dose curve; tested in A549 cells; further: potency means the concentration at half of the fitted maximal effect; on the % scale 0 is the no-effect control and ±100 the full control effect; nearly all actives have a fitted effect of over 30% in size
Shiga inhibitor: A qHTS for Small Molecule Inhibitors of Shiga Toxin; AID 2315, 2010; inhibition, % at 38.7 µM; 290,000 compounds, 9.2% hits; Vero cells, Shiga toxin protein synthesis inhibition reporter; in the data active means inhibition mostly above about 28%, no sharp cut-off; inactive means mostly below about 43%; further: 0% is about no effect
CHX counter: Cycloheximide Counterscreen for Small Molecule Inhibitors of Shiga Toxin. cell reporter, cycloheximide protein synthesis inhibition counterscreen. max response, %. 300,000 compounds, 12% hits; in the data active means max response mostly above about 13%, no sharp cut-off; inactive means mostly below about 14%; further: read at 38.3 µM for the half of the compounds with a filed dose; 0% is about no effect
Lassa entry inh: qHTS for Inhibitors of binding or entry into cells for Lassa Virus; Lassa virus pseudotype entry inhibition, cell reporter; Potency, µM (titrated, usually from 37.9 µM), for inactives: at the highest dose activity change, negative = inhibition, hits mostly inhibitors; 300,000 compounds, 1.2% hits; calls by dose curve; tested in HEK293 cells; further: potency means the concentration at half of the fitted maximal effect; on the % scale 0 is the no-effect control and ±100 the full control effect; nearly all actives have a fitted effect of over 50% in size
* hit, by the source's call; i = inactive; ? = inconclusive; · = no result given; [ ] = another dose, or the depositor's remark. Shown is part of a subset that was picked to be rich in hits.

SMILES	MARV entry inh	VACV mCherry inh	Vaccinia Venus	Shiga inhibitor	CHX counter	Lassa entry inh
Cc1cc(NS(=O)(=O)c2ccc(NC(=O)Nc3cccc(C(F)(F)F)c3)cc2)no1	0%[46.1 µM]	i	0%	-3	-3	?
Cc1cccnc1CN1CCN(C(=O)CCc2nnc(CCc3ccccc3)o2)CC1	?	0%	-20%	74*	25*	2%[46.1 µM]
C=CCc1c(C)nc(SC)nc1Nc1ccc(C(C)=O)cc1	-16%	·	?	82*	46*	10%
COC(=O)c1cn(CCOc2ccccc2F)c2ccccc12	?	·	·	71*	40*	3%
N#Cc1cccc(NC(=O)CCNS(=O)(=O)c2ccc3c(c2)CCN3C(=O)C2CC2)c1	·	i	-6%	·	·	-7%[46.1 µM]
COc1cc(C2NC(=S)NC(C)=C2C(=O)Nc2ccc(C)cc2)ccc1O (configuration not stated)	?	-15%	-4%	71*	45*	8%[46.1 µM]
CC(=O)c1ccc(N=Nc2ccc(N(C)C)cc2)cc1	?	?	-16%	97*	41*	?
COc1ccc(NC(=O)COC(=O)c2ccc3c(c2)OCCO3)cc1	·	i	-11%	·	·	·
CCCNC(=O)c1cc(-c2ccc(OC)cc2)n(CCCOC)c1C	8%	-28%	-15%	-13	-1	?
Fc1ccc(-c2cc(-c3nc(-c4ccc(Cl)cc4)no3)[nH]n2)cc1	·	-8%	-10%	·	·	19%[46.1 µM]
O=C(CSCc1ccc(Cl)cc1)N/N=C/c1ccco1	14%[46.1 µM]	-4%	-5%	-4	-1	-11%[46.1 µM]
CC1CC(C)CN(C(=O)CNC(=O)c2ccc3ccccc3c2)C1 (configuration not stated)	·	·	·	13	18*	·
CCCCOc1ncnc2c1[nH]c1ccccc12	?	-29%	?	37*	22*	-11%
CCc1cccc(C)c1NC(=O)Cn1c(=O)cc(C(F)(F)F)c2c(C)nn(C)c21	·	4%	-1%	·	·	-13%[46.1 µM]
COc1ccccc1OCCCCN1CCN(C(c2ccccc2)c2ccccc2)CC1	?	?	?	-11	-3	18µM*
COc1ccc(C2(C)NC(=O)N(CC(=O)Nc3ccc(-c4nc5ccc(C)cc5s4)cc3)C2=O)cc1 (configuration not stated)	?	?	-24%	112*	64*	?
O=C(NCc1ccco1)c1nc2c(nnn2Cc2ccccc2Cl)c(=O)[nH]1	?	13µM*	11µM*	-10	-5	13µM*
C/C(Cn1cnc([N+](=O)[O-])n1)=N\NC(=O)c1ccncc1	-21%	-15%	0%	16	4	11%
C/C(N)=C(/C#N)C(=O)CSc1cc(Cl)ccc1Cl	2%	-2%	-18%	5	-1	-1%
N=c1ccn2c(n1)O[C@H]1[C@@H](CO)[C@H](O)O[C@H]12	·	0.45µM*	?	·	·	·
CCSC1=NC2(CCN(C(=O)NC3CCCCC3)CC2)N=C1c1ccc(Cl)cc1	·	-2%	-6%	·	·	29%[46.1 µM]
Cc1cc(C(=O)CSc2nc3ccccc3[nH]2)c(C)n1CC1CCCO1 (configuration not stated)	?	-28%	-18%	90	21	7.9µM*
CC1CCN(C(=O)c2ccc3c(c2)N(Cc2ccccc2F)C(=O)c2ccccc2S3(=O)=O)CC1	-9%[46.1 µM]	6%	2%	·	·	-25%[46.1 µM]
O=[N+]([O-])c1cc(C(F)(F)F)ccc1NCCc1c[nH]c2ccc(O)cc12	1%	i	-19%	20	3	-5%
CN(C)c1cccc2c(S(=O)(=O)N3CCCC3)cccc12	·	·	·	27	34*	·
SMILES	MARV entry inh	VACV mCherry inh	Vaccinia Venus	Shiga inhibitor	CHX counter	Lassa entry inh
O=C(CCCCn1c(=O)[nH]c2ccccc2c1=O)N1CCN(c2cccc(C(F)(F)F)c2)CC1	9.2µM*	?	?	22	-4	16µM*
CC(C)c1ccc2oc(-c3ccc(Cl)c(NC(=O)Cc4ccccc4)c3)nc2c1	?	-1%	-1%	·	·	?
CCn1c(-c2ccccc2F)nc2cc(NC(C)=O)cc(C(=O)NC(c3ccccn3)C(F)(F)F)c21 (configuration not stated)	·	i	-29%	·	·	·
CCOc1ccc(-n2c(SCC(=O)NC)nnc2-c2ccco2)cc1	-3%	-7%	-9%	-8	-2	1%
Cc1cc2ccccc2n1CCNC(=O)c1ccccc1	?	·	59%	24	15*	7.9µM*
CCC(C)NC(=O)c1ccc2nc(-c3ccco3)c(-c3ccco3)nc2c1 (configuration not stated)	·	3%	-15%	·	·	·
FC(F)(F)c1cccc(NC(=S)Nc2cccc(NC(=S)Nc3cccc(C(F)(F)F)c3)n2)c1	?	?	10%	44*	24*	?
CNC(=O)[C@@H]1C[C@@H](NCc2cccc(Oc3ccccc3)c2)CN1C(C)C	·	-14%	-10%	·	·	·
CN(CC(=O)Nc1ccc(Cl)cc1F)S(=O)(=O)c1ccc2c(c1)n(C)c(=O)c(=O)n2C	10%[46.1 µM]	-1%	-2%	·	·	13%[46.1 µM]
Cn1c(-c2ccc(N)cc2)nc2ccccc21	-22%	-15%	-16%	75*	56*	3%
Cc1cc(N2C(=O)C(=O)/C(=C(/O)c3ccccc3)[C@H]2c2cccs2)no1	21%	·	·	·	·	·
COc1ccc(/C(N)=N/OC(=O)c2ccco2)cc1OC	?	5%	-3%	113*	39*	17%
Cc1cc(/C=N/NC(=O)c2ccncc2)c(C)n1-c1cccc(C(F)(F)F)c1	-18%	-11%	-11%	6	8	?
Cc1ccc2nc(NC(=S)NC(=O)c3ccco3)sc2c1	4%	-7%	-10%	138*	67*	?
Cc1ccc(OCc2ccc(C(=O)N3CCOCC3)cc2)cc1C	-8%	-17%	-16%	54*	31*	?
Cc1cccc(NC(=O)[C@@H](CC(C)C)NC(=O)[C@@H]2Cc3ccccc3CN2)c1	·	·	·	18	15	·
Cn1cc(C(=O)NS(=O)(=O)Nc2ccc(Br)cn2)c2ccccc21	?	i	-24%	22*	26*	?
NCCCn1c(C(=O)c2ccc(Cl)cc2)c2ccc(C(F)(F)F)cc2[n+]1[O-]	·	-9%	-22%	·	·	·
O=C(Nc1ccc(OC(F)F)c(Cl)c1)c1ccccn1	?	·	·	94*	41*	?
COc1cccc(NC(=O)c2cccc(C(=O)Nc3cccc(OC)c3)n2)c1	14%	-21%	-4%	-3	4	?
O=Cc1cc2ccccc2nc1SCc1ccc(Cl)cc1	?	?	0%	-25	-5	10µM*
Cc1ccc2c(c1)N(CC(=O)Nc1ccccc1C(F)(F)F)C(=O)c1cccnc1O2	·	-10%	-16%	·	·	9%[46.1 µM]
CCOC(=O)C1(Cc2cccc(OC)c2)CCN(Cc2cccnc2)CC1	-1%[46.1 µM]	i	1%	99*	35*	-2%
O=C1CSc2nc3ccccc3n21	11%	·	·	19	21*	-2%
O=C1c2[nH]nc(-c3ccccc3O)c2C(c2ccc(Cl)cc2)N1Cc1ccco1 (configuration not stated)	-23%[46.1 µM]	?	?	·	·	?
NC(=O)c1ccccc1Nc1nc2nc3ccccc3c(=O)n2cc1Br	?	-14%	-13%	38*	15*	-11%[46.1 µM]
COc1cc(/C=C/C(=O)OCC(=O)Nc2ccc3c(c2)OCCO3)ccc1O	?	?	-20%	17	4	-26%
CCC(C)N(CC(=O)Nc1cccc(C)c1C)C(=O)CCl (configuration not stated)	7%[46.1 µM]	4.5µM*	?	-2	4	3.2µM*
